# Inconclusive results are not listed. Active and inactive are the calls of the source. Unless noted, calls come from the whole dose curve; as a rule, active = well fitted curve in either direction with a large enough effect (not every such curve was filed as active); inconclusive = small, poorly fitted or top-dose-only effect, or another doubt; inactive = flat fitted curve, though single readings scatter.
# Key:
# [1] = target: Lysosomal acid glucosylceramidase (Homo sapiens) (UniProt P04062); assay: Glucocerebrosidase-p2 (AID 348; in the data active = potency below about 10 µM; note: potency is the fitted concentration of half-maximal effect); settings: purified GBA, blue fluorogenic substrate, 40 min
# Chain of Lysosomal acid glucosylceramidase (Homo sapiens) (P04062 whole entry, looked up): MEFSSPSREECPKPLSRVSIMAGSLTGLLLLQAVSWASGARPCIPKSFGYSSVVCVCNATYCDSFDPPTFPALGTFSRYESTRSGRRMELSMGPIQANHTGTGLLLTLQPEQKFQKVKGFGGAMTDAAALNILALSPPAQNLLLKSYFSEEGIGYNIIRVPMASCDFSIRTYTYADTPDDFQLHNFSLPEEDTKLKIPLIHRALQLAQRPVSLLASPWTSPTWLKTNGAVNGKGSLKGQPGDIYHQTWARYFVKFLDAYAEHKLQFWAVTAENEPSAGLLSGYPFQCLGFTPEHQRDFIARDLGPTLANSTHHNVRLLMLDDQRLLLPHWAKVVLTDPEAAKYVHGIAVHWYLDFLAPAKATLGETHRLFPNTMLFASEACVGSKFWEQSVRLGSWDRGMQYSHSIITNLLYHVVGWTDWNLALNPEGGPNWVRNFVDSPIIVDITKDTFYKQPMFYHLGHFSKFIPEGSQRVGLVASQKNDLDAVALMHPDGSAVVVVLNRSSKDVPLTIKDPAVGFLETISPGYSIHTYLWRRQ
# How it was run: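 Normal human glucocerebrosidase (0.2 nM) with blue fluorogenic substrate (80 uM final) in citrate/phosphate pH 5.9 with 10mM sodium taurocholate, 0.01% tween-20; 40 min RT, NaOH/glycine stop; fluorescence Ex 365/Em 440; AC50 from a titration from 0.6 nM upwards.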
# [2] = AP1 Signaling Pathway (AID 357); settings: ME-180 AP-1-bla reporter, EGF-induced, beta-lactamase ratio, 5 h; at 7.69 µM (top of the series) unless noted;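 note: ME-180 reporter cells stimulated with EGF at its EC50 level; % is set by controls: 0 for no effect and ±100 for the full control effect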
# How it was run: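 Beta-lactamase reporter under AP-1 response element, ME-180 background. Stimulus: EC50 EGF. Compound exposure 5 h, 37 °C. Detection: CCF4, 2.5 h RT, 460/530 nm. Values: AC50 from titration.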
# [3] = target: Cytochrome P450 1A2 (Homo sapiens) (UniProt P05177); assay: p450-cyp1a2 (AID 410; calls by dose curve; note: potency is the fitted concentration of half-maximal effect;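 for activity change, negative = inhibition: -100% = full effect of reference inhibitor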); settings: recombinant CYP1A2, luciferin-ME demethylation, luminescence; series mostly up to 57 µM
# Chain of Cytochrome P450 1A2 (Homo sapiens) (P05177 whole entry, looked up): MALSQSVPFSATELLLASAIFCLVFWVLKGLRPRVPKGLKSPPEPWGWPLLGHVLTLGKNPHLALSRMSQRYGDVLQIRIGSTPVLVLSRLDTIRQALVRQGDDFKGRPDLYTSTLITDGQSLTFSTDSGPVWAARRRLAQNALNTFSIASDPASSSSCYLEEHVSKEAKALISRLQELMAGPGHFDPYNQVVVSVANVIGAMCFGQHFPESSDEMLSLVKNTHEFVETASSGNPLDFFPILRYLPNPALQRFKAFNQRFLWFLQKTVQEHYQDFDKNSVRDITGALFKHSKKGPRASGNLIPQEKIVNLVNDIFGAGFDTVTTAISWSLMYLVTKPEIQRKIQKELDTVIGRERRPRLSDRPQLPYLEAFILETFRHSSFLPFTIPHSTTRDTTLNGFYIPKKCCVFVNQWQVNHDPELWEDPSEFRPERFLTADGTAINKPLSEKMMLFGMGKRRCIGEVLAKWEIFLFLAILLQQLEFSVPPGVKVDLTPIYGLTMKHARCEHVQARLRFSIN
# How it was run: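 20nM CYP1A2, 100uM Luciferin-ME (=Km), 100mM KPO4; cpd 10 min RT; +NADPH regen, 60 min RT; stop/detect 20 min; luminescence. Normalized to furafylline 57 uM = full inhibition.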
# [4] = NFAT Signaling Pathway (AID 444); settings: Jurkat NFAT-bla M1, carbachol, beta-lactamase ratio, 5 h; at 7.69 µM (top of the series) unless noted;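 note: carbachol stimulus at about its EC50 of 1 µM final; % is set by controls: 0 for no effect and ±100 for the full control effect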
# How it was run: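 Jurkat cells with NFAT-driven β-lactamase reporter and co-expressed M1 receptor, stimulated with carbachol (final 1 uM, ~EC50), compound titration, 5 h at 37 °C. CCF4 loaded 1 h at RT; 460/530 nm ratio gave %activity and AC50.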
# [5] = Stat Signaling Pathway (AID 446); settings: ME-180 (cervical carcinoma) SIE beta-lactamase reporter, IL-6 stimulated, 5 h; at 7.69 µM (top of the series) unless noted;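 note: ME-180 cervical cancer cells given 40 pM IL-6 alongside compound; SIE-controlled beta-lactamase reporter measured as 460/530 nm FRET emission ratio; % is set by controls: 0 for no effect and ±100 for the full control effect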
# How it was run: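 FRET read-out (405 nm excitation, 460/530 nm emission) of a beta-lactamase reporter under a STAT-inducible element in ME-180 cervical carcinoma cells. Cells with compound receive 40 pM IL-6 for 5 h. Values are normalised to AC90 stimulation and AC90 JAK-inhibitor controls.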
# [6] = target: Glucocorticoid receptor (Homo sapiens) (UniProt P04150); assay: GR-EFC Redistribution (AID 451; calls by dose curve; note: potency is the fitted concentration of half-maximal effect); settings: CHO-K1 GR-EFC translocation, beta-gal luminescence, 2 h
# Chain of Glucocorticoid receptor (Homo sapiens) (P04150 whole entry, looked up, the tested form may be a part): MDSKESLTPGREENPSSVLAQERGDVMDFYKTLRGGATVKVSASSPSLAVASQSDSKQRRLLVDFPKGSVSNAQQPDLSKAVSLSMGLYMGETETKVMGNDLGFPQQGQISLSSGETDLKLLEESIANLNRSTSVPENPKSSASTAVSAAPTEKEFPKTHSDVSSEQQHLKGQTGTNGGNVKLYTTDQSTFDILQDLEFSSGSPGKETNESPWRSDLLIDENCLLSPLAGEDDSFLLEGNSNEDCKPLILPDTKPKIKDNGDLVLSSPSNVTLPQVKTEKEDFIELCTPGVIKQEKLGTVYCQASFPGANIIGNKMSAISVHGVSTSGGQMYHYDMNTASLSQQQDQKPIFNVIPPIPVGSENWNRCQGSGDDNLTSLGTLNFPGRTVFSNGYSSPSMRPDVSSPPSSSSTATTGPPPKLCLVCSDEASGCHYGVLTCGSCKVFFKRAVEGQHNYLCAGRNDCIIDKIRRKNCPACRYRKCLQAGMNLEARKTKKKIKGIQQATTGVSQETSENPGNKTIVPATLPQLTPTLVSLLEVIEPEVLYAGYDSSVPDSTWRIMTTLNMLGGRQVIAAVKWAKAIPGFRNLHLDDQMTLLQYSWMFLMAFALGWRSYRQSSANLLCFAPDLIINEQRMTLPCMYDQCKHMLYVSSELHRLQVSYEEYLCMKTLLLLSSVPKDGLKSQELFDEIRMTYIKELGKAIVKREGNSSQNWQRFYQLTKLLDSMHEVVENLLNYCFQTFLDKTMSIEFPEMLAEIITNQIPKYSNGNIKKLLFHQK
# How it was run: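 CHO-K1 cells expressing nuclear EA and GR-ED fragments of b-gal; compounds titrated up to 46 uM final, 2 h at 37 C. GR nuclear translocation read as complemented b-gal luminescence after 1 h RT detection.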
# [7] = target: Mitogen-activated protein kinase 10 (Mus musculus) (UniProt Q61831); assay: JNK3 AlphaScreen Assay (AID 530); settings: JNK3 lysate, c-Jun phosphorylation; series mostly up to 57.1 µM;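 note: kinase came from lysate of stimulated human HepG2 cells; signal reports phosphorylation of biotinylated GST-cJun 1-79 at Ser73 with 10 µM ATP; % is set by controls: 0 for no effect and ±100 for the full control effect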
# How it was run: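 HepG2 lysate (IL-1b/TNFa pre-activated) + biotin-GST-cJun 1-79 + anti-pSer73 cJun; cpd titration, 15 min RT; ATP 10 uM start; Tris pH 7.6, MgCl2, DTT, vanadate; beads in EDTA buffer; AlphaScreen.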
# [8] = target: 3',5'-cyclic-AMP phosphodiesterase 4B (Homo sapiens) (UniProt Q07343); assay: qHTS Assay for Inhibitors of PDE-IV (AID 607; active = well fitted activation curve with a large enough effect in the main read-out, with a control signal flat, not every such curve was filed as active; note: % of control where 0% means no effect); settings: HEK293 ACTOne CNG channel cells, membrane potential fluorescence; series mostly up to 22.9 µM
# Chain of 3',5'-cyclic-AMP phosphodiesterase 4B (Homo sapiens) (Q07343 whole entry, looked up): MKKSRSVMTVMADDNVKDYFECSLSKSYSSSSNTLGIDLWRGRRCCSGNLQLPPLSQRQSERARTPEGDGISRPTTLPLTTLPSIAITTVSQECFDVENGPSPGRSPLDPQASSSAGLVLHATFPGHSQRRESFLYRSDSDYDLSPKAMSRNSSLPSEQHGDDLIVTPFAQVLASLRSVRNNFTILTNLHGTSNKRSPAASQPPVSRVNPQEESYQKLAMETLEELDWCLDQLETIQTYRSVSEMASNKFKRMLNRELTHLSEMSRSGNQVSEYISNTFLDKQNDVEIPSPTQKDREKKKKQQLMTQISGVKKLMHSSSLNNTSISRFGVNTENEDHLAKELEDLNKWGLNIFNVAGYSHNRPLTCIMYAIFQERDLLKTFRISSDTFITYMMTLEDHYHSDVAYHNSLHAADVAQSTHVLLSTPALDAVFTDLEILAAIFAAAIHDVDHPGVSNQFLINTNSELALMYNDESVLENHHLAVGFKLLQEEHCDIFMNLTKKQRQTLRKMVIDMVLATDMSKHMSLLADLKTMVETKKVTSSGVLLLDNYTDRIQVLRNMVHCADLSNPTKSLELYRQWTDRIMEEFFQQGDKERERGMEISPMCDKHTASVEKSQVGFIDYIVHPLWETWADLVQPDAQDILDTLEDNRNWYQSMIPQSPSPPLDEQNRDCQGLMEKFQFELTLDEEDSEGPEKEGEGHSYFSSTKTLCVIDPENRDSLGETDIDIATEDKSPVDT
# How it was run: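 Cell-based read-out of cAMP via a modified cyclic nucleotide-gated channel and membrane potential dye (535/590 nm) in HEK293 cells expressing PDE4 endogenously. Compounds tested up to 22.9 uM final; 100 uM RO 20-1724 reference.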
# [9] = qHTS Assay for Lipid Storage Modulators (AID 1519; calls by dose curve); settings: Drosophila S3 cells, BODIPY lipid droplet/cell ratio, laser cytometry, cells loaded with oleic acid; for activity change, negative = inhibition: at 57.5 µM (top of the series)
# How it was run: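 Cells seeded at 5,000 per well were treated with compounds over a concentration series and loaded with oleic acid (400 uM, as added). Lipid droplet fluorescence (488 nm excitation, 500-530 nm channel) was read by laser-scanning cytometry and normalized to 20 uM Triacsin C.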
# [10] = Primary qHTS for small molecule stabilizers of the endoplasmic reticulum resident proteome: Secreted ER Calcium Modulated Protein (SERCaMP) assay (AID 1508630; active = well fitted curve in the direction sought with a large enough effect; an effect the other way counts as inactive or inconclusive; note: % is set by controls: 0 for no effect and ±100 for the full control effect); settings: SH-SY5Y GLuc-SERCaMP (Gaussia luciferase released on ER calcium loss) secretion, thapsigargin, luminescence; series mostly up to 38.4 µM
# How it was run: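 The SH-SY5Y reporter protocol was run at 3 concentrations up to 38.3 uM (primary) or 11 concentrations (follow-up): 16 h compound, 100 nM thapsigargin for 4 h, then extracellular luciferase luminescence.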
# [11] = target: Cytochrome P450 3A4 (Homo sapiens) (UniProt P08684); assay: qHTS Assay for Inhibitors and Substrates of Cytochrome P450 3A4 (AID 884; active = well fitted curve in the direction sought with a large enough effect; an effect the other way counts as inactive or inconclusive; note: % is set by controls: 0 for no effect and ±100 for the full control effect; nearly all actives have a fitted effect of over 50% in size); settings: recombinant CYP3A4, Luciferin-PPXE luminescence; series mostly up to 57.1 µM
# Chain of Cytochrome P450 3A4 (Homo sapiens) (P08684 whole entry, looked up): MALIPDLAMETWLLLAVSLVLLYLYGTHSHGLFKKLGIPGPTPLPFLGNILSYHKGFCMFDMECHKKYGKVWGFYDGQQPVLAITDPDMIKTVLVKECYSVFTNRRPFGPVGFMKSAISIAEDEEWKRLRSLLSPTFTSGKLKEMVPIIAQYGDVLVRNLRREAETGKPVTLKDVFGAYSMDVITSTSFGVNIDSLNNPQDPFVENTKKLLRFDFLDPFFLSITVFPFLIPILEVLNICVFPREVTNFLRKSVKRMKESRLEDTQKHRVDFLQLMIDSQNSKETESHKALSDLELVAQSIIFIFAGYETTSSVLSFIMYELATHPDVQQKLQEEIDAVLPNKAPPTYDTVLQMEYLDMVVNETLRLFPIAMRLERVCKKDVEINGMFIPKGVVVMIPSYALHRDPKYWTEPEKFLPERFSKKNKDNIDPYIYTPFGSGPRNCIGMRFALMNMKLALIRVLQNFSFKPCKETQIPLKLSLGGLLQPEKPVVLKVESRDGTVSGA
# How it was run: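 Luminescent readout of luciferin produced by CYP3A4 (20 nM) dealkylation of Luciferin-PPXE, 25 uM (its KM). NADPH-driven reaction ran 60 min at RT after 10 min compound preincubation; data scaled to 57 uM ketoconazole as 100% inhibition.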
# [12] = target: Cytochrome P450 3A4 (Homo sapiens) (UniProt P08684); assay: qHTS Assay for Activators of Cytochrome P450 3A4 (AID 885; active = well fitted curve in the direction sought with a large enough effect; an effect the other way counts as inactive or inconclusive; note: nearly all actives have a fitted effect of over 65% in size; note: potency is the fitted concentration of half-maximal effect); settings: recombinant CYP3A4, Luciferin-PPXE luminescence, 60 min; series mostly up to 57.1 µM
# How it was run: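 Luminescent readout of luciferin formed from 25 uM Luciferin-PPXE (KM level) by 20 nM CYP3A4 in 200 mM KPO4, with 60 min NADPH-driven reaction at room temperature after 10 min compound exposure. Ketoconazole (57 uM) defined 100% inhibition.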
# [13] = target: Cytochrome P450 2D6 (Homo sapiens) (UniProt P10635); assay: qHTS Assay for Inhibitors and Substrates of Cytochrome P450 2D6 (AID 891; active = well fitted curve in the direction sought with a large enough effect; an effect the other way counts as inactive or inconclusive; note: potency is the fitted concentration of half-maximal effect; nearly all actives have a fitted effect of over 60% in size); settings: recombinant CYP2D6, luciferin-ME EGE luminescence; series mostly up to 57.1 µM
# Chain of Cytochrome P450 2D6 (Homo sapiens) (P10635 whole entry, looked up): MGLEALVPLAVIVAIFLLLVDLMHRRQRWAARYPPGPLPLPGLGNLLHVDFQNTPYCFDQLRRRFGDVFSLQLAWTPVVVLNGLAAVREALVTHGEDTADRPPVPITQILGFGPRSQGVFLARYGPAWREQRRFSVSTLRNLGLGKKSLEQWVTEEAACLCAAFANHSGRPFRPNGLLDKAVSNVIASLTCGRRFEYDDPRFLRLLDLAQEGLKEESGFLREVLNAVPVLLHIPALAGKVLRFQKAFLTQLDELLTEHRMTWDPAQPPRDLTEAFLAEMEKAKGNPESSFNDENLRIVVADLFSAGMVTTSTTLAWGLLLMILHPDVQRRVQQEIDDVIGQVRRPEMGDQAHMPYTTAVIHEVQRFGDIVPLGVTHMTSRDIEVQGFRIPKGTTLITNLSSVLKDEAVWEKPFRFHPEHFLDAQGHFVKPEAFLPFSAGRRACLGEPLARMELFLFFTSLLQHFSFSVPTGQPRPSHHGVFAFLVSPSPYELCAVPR
# How it was run: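 Luminescent read-out of luciferin formed by 5 nM human CYP2D6 demethylating 30 uM Luciferin-ME EGE (Km level) over 60 min at room temperature after NADPH regeneration addition. Data normalized to full inhibition by 1.43 uM quinidine.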
# [14] = target: Cytochrome P450 2C9 (Homo sapiens) (UniProt P11712); assay: qHTS Assay for Inhibitors and Substrates of Cytochrome P450 2C9 (AID 883; active = well fitted curve in the direction sought with a large enough effect; an effect the other way counts as inactive or inconclusive; note: potency is the fitted concentration of half-maximal effect; nearly all actives have a fitted effect of over 60% in size); settings: recombinant CYP2C9, luciferin-H luminescence, 60 min; series mostly up to 57.1 µM
# Chain of Cytochrome P450 2C9 (Homo sapiens) (P11712 whole entry, looked up): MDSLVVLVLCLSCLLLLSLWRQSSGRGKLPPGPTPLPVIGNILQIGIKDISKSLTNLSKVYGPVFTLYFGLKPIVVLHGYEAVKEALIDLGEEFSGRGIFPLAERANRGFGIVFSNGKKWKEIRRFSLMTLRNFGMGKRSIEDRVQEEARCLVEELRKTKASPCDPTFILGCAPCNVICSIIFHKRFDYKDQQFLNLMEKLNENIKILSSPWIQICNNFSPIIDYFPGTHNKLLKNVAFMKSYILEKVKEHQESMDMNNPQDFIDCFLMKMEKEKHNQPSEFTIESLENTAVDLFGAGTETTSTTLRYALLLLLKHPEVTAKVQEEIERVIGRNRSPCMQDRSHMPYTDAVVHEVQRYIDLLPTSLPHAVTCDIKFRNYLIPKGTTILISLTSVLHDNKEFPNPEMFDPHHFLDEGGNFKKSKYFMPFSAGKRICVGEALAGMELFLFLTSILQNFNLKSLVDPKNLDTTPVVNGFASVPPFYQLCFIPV
# How it was run: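 Human CYP2C9 (10nM) with Luciferin-H at 100uM (its KM) in 25mM KPO4; compound preincubated 10 min at 37C, then NADPH regeneration for 60 min at 37C. Luciferin read by luminescence after detection reagent; normalized to 57uM sulphaphenazole as full inhibition.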
# [15] = target: Cytochrome P450 2C19 (Homo sapiens) (UniProt P33261); assay: qHTS Assay for Inhibitors and Substrates of Cytochrome P450 2C19 (AID 899; active = well fitted curve in the direction sought with a large enough effect; an effect the other way counts as inactive or inconclusive; note: potency is the fitted concentration of half-maximal effect; nearly all actives have a fitted effect of over 60% in size); settings: recombinant CYP2C19, luciferin-H EGE luminescence; series mostly up to 57.1 µM
# Chain of Cytochrome P450 2C19 (Homo sapiens) (P33261 whole entry, looked up): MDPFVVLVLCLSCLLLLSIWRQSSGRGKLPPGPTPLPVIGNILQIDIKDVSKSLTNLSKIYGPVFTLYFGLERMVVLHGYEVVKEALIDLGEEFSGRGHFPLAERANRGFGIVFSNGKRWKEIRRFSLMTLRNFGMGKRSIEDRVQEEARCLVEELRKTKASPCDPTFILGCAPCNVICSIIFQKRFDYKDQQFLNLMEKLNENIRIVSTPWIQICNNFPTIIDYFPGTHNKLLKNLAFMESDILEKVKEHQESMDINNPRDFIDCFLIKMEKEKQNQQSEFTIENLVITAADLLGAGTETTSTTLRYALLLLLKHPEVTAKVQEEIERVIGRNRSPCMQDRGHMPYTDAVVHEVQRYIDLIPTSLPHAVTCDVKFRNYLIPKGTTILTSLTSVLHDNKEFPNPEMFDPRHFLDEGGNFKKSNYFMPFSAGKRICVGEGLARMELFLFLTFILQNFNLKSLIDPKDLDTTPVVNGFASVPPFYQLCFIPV
# How it was run: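 5 nM human CYP2C19 with 10uM Luciferin-H EGE (at KM) in 50mM KPO4, compound preincubated 10 min at 37C, then NADPH regeneration for 60 min at 37C. Luciferin read by luminescence after detection reagent; normalized to 57uM ketoconazole as full inhibition.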
# [16] = measured here: cell count channel max response
# [17] = measured here: lipid channel max response
SMILES,Potency [1],"activity change, negative = inhibition [2]",Potency [3],"activity change, negative = inhibition [4]","activity, negative = inhibition [5]",Potency [6],outcome [7],Potency [8],"activity change, negative = inhibition [9]","max response [9, 16]","max response [9, 17]",Potency [10],Potency [11],Potency [12],Potency [13],Potency [14],Potency [15]
O=C(Nc1cccc(F)c1)N1CC2(CCN(S(=O)(=O)c3ccccc3)CC2)C1,> 11.4 µM (inactive),-8.31% (inactive),inactive,22.6% (inactive),-14.1% (inactive),> 46 µM (inactive),inactive,inactive,-4.83% (inactive),-8.16%,-11.8%,inactive,–,–,–,–,–
O=C(c1cnccn1)N1CCC2(CC1)CCN(C(c1ccccc1)c1ccccc1)CC2,> 11.4 µM (inactive),8.38% (inactive),10 µM (active),-20.1% (inactive),6.95% (inactive),> 46 µM (inactive),inactive,inactive,1.71% (inactive),1.55%,5.2%,inactive,inactive,3.16 µM (active),3.98 µM (active),–,–
CC(C)NC(=O)N1CCC2(CC1)CCN(C(=O)c1cccc(F)c1)CC2,> 11.4 µM (inactive),10.6% (inactive),inactive,6.56% (inactive),7.13% (inactive),> 46 µM (inactive),inactive,inactive,1.61% (inactive),-10.3%,-8.2%,inactive,inactive,20 µM (active),–,–,–
O=C(c1csnn1)N1CCC2(CCCN(c3ccccc3)C2)CC1,> 11.4 µM (inactive),-2.99% (inactive),inactive,1.2% (inactive),-8.69% (inactive),> 46 µM (inactive),inactive,inactive,-0.699% (inactive),7.99%,11.5%,inactive,–,inactive,–,7.94 µM (active),–
O=C(c1ccncc1)N1CCC2(CC1)CN(c1ccccc1)C2,> 11.4 µM (inactive),-2.66% (inactive),inactive,4.65% (inactive),3.39% (inactive),> 46 µM (inactive),inactive,inactive,6.84% (inactive),9.42%,18.7%,inactive,–,–,7.94 µM (active),2.51 µM (active),0.316 µM (active)
CC(C)NC(=O)N1CCC2(CC1)CCN(C(=O)c1ccncc1)CC2,> 11.4 µM (inactive),-7.19% (inactive),inactive,1.59% (inactive),-8.96% (inactive),> 46 µM (inactive),inactive,inactive,-0.818% (inactive),9.1%,9.91%,inactive,–,inactive,–,–,–
